In all, about 360,000 compounds went through this assay and about 3,100 (0.86%) were called active. The full list was thinned out, with actives kept by preference. Values without a mark were called inactive.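 The calls were made as follows: active = at least 50% inhibition at 5 µM, scaled per plate between neutral and stimulator controls; inactive = the rest.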

As usually defined, the inhibition is the change of the read-out against control, counted positive when it falls.

This assay is described as follows: inhibitors of PAF-induced NF-kB signaling, primary screen, cell-based, GFP fluorescence, uHTS (AID 588850).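 Also: PAF is a Pseudomonas aeruginosa culture filtrate used as stimulus; plate controls were PAF-stimulated DMSO wells for no effect and unstimulated DMSO wells for full effect.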 The conditions noted are these: KKLEB NF-kB-GFP reporter, GFP fluorescence overnight, at 5 µM, stronger effect = higher value.
As to `Cc1c(-c2ccccc2)n[nH]c1C(=O)N=Nc1c(O)[nH]c2ccccc12`, the inhibition was -0.9%.
The same measure for `COc1ccc(N2CCN(S(=O)(=O)CCNC(=O)C34CC5CC(CC(C5)C3)C4)CC2)cc1`: -0.5%; for `Cc1c(Cl)cccc1NC(=O)Nc1ccc(C(=O)N2CCCC2)cc1`: 3.8%.
With `O=C(CSc1ccccc1)Nc1nnc(/C=C/c2ccccc2)s1` the figure was 22.7%; with `OCCCNc1nccc(-c2cc(Nc3cccc(Cl)c3)ncn2)n1`, 84.5% (active); with `COC(=O)c1ccc(C(=O)OC)c(NC(=S)N2CCN(c3cc(Cl)ccc3C)CC2)c1`, 0.4%.
Take `Oc1cccc2cc(-c3ccncc3)cnc12`: the inhibition was 13.6%.
On to `COc1ccc(CC(=O)N[C@@H]2c3cc(OC)c(OC)cc3C[C@H]2OCc2ccccc2)cc1`, for which the inhibition was -5.1%.
`Cc1ccc(S(=O)(=O)NNC(=O)/C=C/c2cccc(F)c2)cc1`: the inhibition is -21.5%.
As for `COc1cc(OC)cc(C(=O)N[C@H](C(=O)Nc2nc3ccccc3[nH]2)C(C)C)c1`, the inhibition is 64.3% (active).
The same measure for `CCCCn1c(N)c(N(CC(C)C)C(=O)c2ccc(-n3c(C)ccc3C)cc2)c(=O)[nH]c1=O`: 14.1%; for `COc1ccc(Br)cc1CN1CCN(C(=O)c2cccc(OC)c2OC)CC1`: 18.7%; for `C=C(C)CNC(=O)c1ccc(OC2CCN(C(=O)COC)CC2)cc1`: 13.1%.
Turning to `CCOC(=O)c1c(C)oc2cc(Sc3ccccc3)c(O)c(O)c12`, the inhibition is 6.5%.
`Cn1cc([N+](=O)[O-])c(C(=O)Nc2ccc3c(c2)OCCO3)n1`: the inhibition is 15.1%.
Take `CC(=O)c1cccc(-c2ccc(CN3C(CC(C)C)C(=O)N(Cc4cn(CC5CCCCC5)nn4)CCS3(=O)=O)cc2)c1` (stereo not given): the inhibition is 13.4%.
Turning to `COc1ccc(NC(=O)C2C3CCC(O3)C2C(=O)O)cc1OC` (stereo not given), the inhibition was -25.3%.
The same measure for `CN(CC(=O)NNC(=O)CNC(=O)c1ccccc1Cl)S(=O)(=O)c1ccc(Cl)cc1`: 60.5% (active); for `Cc1ccc(C(=O)N2CCN(S(=O)(=O)N3CCOCC3)CC2)cc1`: 15.9%; for `CN(CC(=O)NCC(c1ccccc1)N1CCCC1)S(=O)(=O)c1ccc(Cl)cc1` (stereo not given): -5.7%.

The values above are taken from PubChem BioAssay AID588850 (Sanford-Burnham Center for Chemical Genomics, 2011).
